The whole screen tested about 220,000 compounds, of which about 2,400 (1.1%) were called active. This excerpt belongs to a sample that is enriched for actives. Values without a mark were called inactive.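 Rule for the calls: active = inhibition above the campaign mean plus 3 SD over all tested compounds (cut at about 24% in these data); inactive = the rest.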

This experiment in a line: viability loss in Ba/F3 EpoR-JAK2V617F cells – cell-based, luminescence, JAK2V617F inhibitor project, primary screen (AID 1446).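 Note: cytokine-independent growth of Ba/F3 cells driven by EpoR plus mutant JAK2; 0% = DMSO-treated cells and 100% = JAK inhibitor I control.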 The following applies: ATP luminescence, at 5.6 µM, stronger effect = higher value.
With `Cc1ccc(-c2cc(C(F)(F)F)n3ncc(C(=O)N4CCCCC4c4cccnc4)c3n2)cc1` (stereo unspecified), the inhibition was -1.34%.

Regarding `CCN(CCNC(=O)C1=C(C)C(=O)OC12CCC(C)CC2)c1ccccc1` (stereo unspecified), the inhibition was -2%.

As for `O=C(c1ccc(=O)oc1)N1CCC(C(O)(c2ccccc2)c2ccccc2)CC1`, the inhibition is 2.85%.

Consider `N#C/C=C\Oc1ccc(Cl)cc1N`, for which the inhibition was 28% (active).

As to `Cc1ccc(NC(=S)N(CCN2CCCCC2)Cc2ccco2)cc1C`, the inhibition was -2.95%.

`Cc1cc(C)nc(NS(=O)(=O)c2ccc(N/C=C\C(=O)c3cccs3)cc2)n1`: the inhibition was 2.57%.

In the case of `COc1ccccc1/C=N\Nc1cc(C)nc(-n2nc(C)cc2C)n1`, the inhibition was -2.19%.

For the compound `COc1ccc(-c2csc(Cc3nc(O)cs3)n2)cc1`, the inhibition is -2.27%.

For `C/C(CC(=O)NC(C)(C)C)=N\NC(=O)c1ccco1`, the inhibition was -1.54%.

On to `Cc1cc2c(cc1C)[n+](C)cn2CC(O)COCC1CC=CCC1` (stereo unspecified), for which the inhibition was 44.4% (active).

Consider `CCOC(=O)C1C(c2ccc(OC)c(OC)c2)c2c([nH][nH]c2=O)CC1(C)O` (stereo unspecified), for which the inhibition is -0.54%.

Consider `O=C(O)CCC(=O)Nc1nc2ccc([N+](=O)[O-])cc2s1`, for which the inhibition is 3.19%.

As for `CC(=O)c1ccc(N2CCN(S(=O)(=O)c3c(C)[nH]c(=O)[nH]c3=O)CC2)cc1`, the inhibition was 2%.

Regarding `C=CCNC(=O)CSc1nc2scc(-c3ccco3)c2c(=O)n1CC=C`, the inhibition was -2.22%.

Regarding `Cc1ccc(OCC(=O)N/N=C/c2ccncc2)cc1`, the inhibition was -1.35%.

As to `CCN(CC)c1ccc(NC(=O)c2ccc(Cl)nc2)cc1`, the inhibition was 81.4% (active).

With `COc1ccc(NC(=S)NCCNC(C)=O)cc1`, the inhibition is -1.93%.

With `CC1(C)CC(=O)C=C(N2CCCC2)C1`, the inhibition was -0.55%.

In the case of `Cc1nnsc1C(=O)NCc1c(F)cccc1Cl`, the inhibition was 1.93%.

Regarding `CC1CCN(S(=O)(=O)c2ccc(S(=O)(=O)NCc3cccnc3)cc2)CC1`, the inhibition is 0.32%.

Consider `CCOC(=O)c1ccc(NC(=O)Cn2cnc3cc(C)c(C)cc32)cc1`, for which the inhibition is 47.2% (active).

Regarding `COc1ccc(CCNS(=O)(=O)c2ccc(C(=O)NCc3ccco3)cc2)cc1OC`, the inhibition is -0.49%.

As to `CCCCCCc1cc2cc(-c3nnc(-c4cccc(OC)c4)o3)c(=O)oc2cc1O`, the inhibition is -1.07%.

For `Cc1ccc(CNC(=O)C2CC(c3ccccc3[N+](=O)[O-])=NO2)o1` (stereo unspecified), the inhibition is -5.08%.

Turning to `CCN(CC)S(=O)(=O)c1ccc(N(C)Cc2cccc(OC)c2OC)nc1`, the inhibition was 1.34%.

On to `CCOC(=O)c1[nH]c2c(c1C)C(=O)CC(c1ccc(N(C)C)cc1)C2` (stereo unspecified), for which the inhibition is 0.77%.

As to `COc1cc(OC)c(C(=O)NC2CC(C)(C)NC(C)(C)C2)cc1OC`, the inhibition was -0.48%.

As to `CC1CCCCN1S(=O)(=O)c1ccc(C(=O)Nc2nnc(-c3cccs3)o2)cc1` (stereo unspecified), the inhibition was 36.5% (active).

Regarding `O=S(=O)(Nc1n[nH]c(C(F)(F)F)n1)c1ccccc1`, the inhibition is -3.72%.

For `CC(C)OCCCNc1ncnc2c1[nH]c1ccc(F)cc12`, the inhibition is 64.7% (active).

`CCN(CC)C(=O)Oc1ccc(Br)cc1C(=O)Nc1ccc(F)c(Cl)c1`: the inhibition was -0.45%.

As for `Cc1ccc(Cl)cc1N1CCN(C(=O)c2cccc3c(=O)c(C)c(-c4ccccc4)oc23)CC1`, the inhibition is -6.79%.

For the compound `COc1ccc(/C=C/CN2CCCC(C(=O)c3cc(F)ccc3F)C2)cc1` (stereo unspecified), the inhibition was 0%.

Regarding `Nc1cccc(CCc2nc3ccccc3[nH]2)c1`, the inhibition was -1.26%.

With `Cc1nc(/N=C(\N)NC(=O)NC2CCCCC2)nc2ccccc12`, the inhibition was 2.92%.

In the case of `CCOc1cccc(-c2nnc3sc(COc4ccc(OC)cc4)nn23)c1`, the inhibition was -2.87%.

As to `O=[N+]([O-])C(=c1ccc2c(c1)N1C3=C(CCCC3)CC3CCCCC31N=2)[N+](=O)[O-]` (stereo unspecified), the inhibition was -3.46%.

Consider `COC(=O)N/N=C/c1cn(CCCOc2ccc(C)cc2)c2ccccc12`, for which the inhibition is -1.96%.

Consider `CC(C)(C)NC(=O)c1ccc(Cn2cc(C(F)(F)F)ccc2=O)cc1`, for which the inhibition was 0.95%.

For the compound `Cc1noc(C)c1C(=O)OCC(=O)/C=C1\N(C)c2ccccc2C1(C)C`, the inhibition is 1.84%.

In the case of `Cc1ccc(Oc2ccc(N)cc2)cc1`, the inhibition was 0.92%.

For `COc1ccc2c(c1OC)C(=O)OC2Nc1nc(-c2ccccc2)cs1` (stereo unspecified), the inhibition is 68.6% (active).

For the compound `COc1ccc2nc(Nc3nc(-c4cc5ccccc5oc4=O)cs3)sc2c1`, the inhibition is -2.4%.

As for `COc1cc2c(cc1O)[C@H](Cc1ccc(Oc3cc(C[C@@H]4NCCc5cc(OC)c(O)cc54)ccc3O)cc1)NCC2`, the inhibition is 1.92%.

Take `CCCC(=O)Nc1nc2ccc(NC(=O)c3c(F)c(F)c(OC)c(F)c3F)cc2s1`: the inhibition is 81.8% (active).

As to `Cc1n[nH]c(=O)n1-c1ccc(C(C)C)cc1`, the inhibition is 0.05%.

As to `Cc1ccc(-c2cnc(NC(=O)CCC(=O)N(C)Cc3ccccc3)n2C)cc1`, the inhibition was 40.1% (active).

As for `Cc1ccc(-c2cc(=O)c3ccc(Cl)cc3[nH]2)cc1`, the inhibition was -3.39%.

For the compound `COc1ccc(-c2csc(Nc3ccc(O)cc3)n2)cc1`, the inhibition was 65.8% (active).

Regarding `CCOC(=O)C1CCN(C(=O)/C=C/c2cc(OC)c(OC)c(OC)c2)CC1`, the inhibition is -2.65%.

Consider `CC#CC[N+](C)(C)CCCCCC`, for which the inhibition is 35.9% (active).

`C[C@@H]1C[C@@H]2O[C@H]2/C=C\C=C\C(=O)Cc2c(Cl)c(O)cc(O)c2C(=O)O1`: the inhibition is 96.8% (active).

As to `Cc1ccc(S(=O)(=O)N(C)C)cc1NC(=O)c1ccccc1Br`, the inhibition is 2.86%.

As for `CCCC(NC(=O)c1ccco1)c1nc2ccccc2[nH]1` (stereo unspecified), the inhibition was 4.01%.

As for `COc1ccc(N2CCN(Cc3cc(=O)oc4ccc5ccccc5c34)CC2)cc1`, the inhibition is 0.19%.

For `Cn1cc(C(=O)NCc2ccccc2F)cn1`, the inhibition is -6.67%.

For the compound `CCNc1nc(-c2cc3ccccc3o2)cs1`, the inhibition was -1.02%.

In the case of `Cc1ccc(NC(=O)CN(C)Cc2ccc(F)cc2)c([N+](=O)[O-])c1`, the inhibition is -2.86%.

Regarding `COc1ccccc1CNC(=O)CNC(=O)c1cn(-c2ccccc2OC)c(=O)c2ccccc12`, the inhibition is -3.01%.

For `COc1ccccc1-c1nc(C#N)c(N2CCC(C(N)=O)CC2)o1`, the inhibition was -2.39%.

Turning to `Cn1nc(C(F)(F)F)cc1-c1ccc(/C=C(\C#N)C(=O)c2cccc(C(F)(F)F)c2)s1`, the inhibition was -2.61%.

As usually defined, the inhibition is the relative decrease from the control value, in per cent.

Source of the values: PubChem BioAssay AID1446 (The Scripps Research Institute Molecular Screening Center, 2008).
